Only some compounds are listed: those with a hit (about 9.4% of all), similar ones and a draw of the others.
AMA1-RON2 inh = AMA1-RON2 (P. falciparum) interaction inhibition. AlphaScreen AMA1-biotinylated RON2 peptide binding. Potency, µM (series often up to 58.2 µM), hits mostly inhibitors. 360,000 tested, 0.2% active. AID 720542; further: nearly all actives have a fitted effect of over 45% in size
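AMA1 (3D7) with his tag at 25 nM final met compounds first, then biotinylated RON2 peptide at 25 nM; detection used donor plus acceptor beads, 10 µg/mL apiece, read by AlphaScreen after 30 min at room temperature.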
Pf growth 48h = P. falciparum growth inhibition at 48 hours (one generation) | P. falciparum luciferase growth in erythrocytes, 48 h | Potency, µM (series often up to 28.7 µM), most hits filed as inhibitors | 310,000 tested, 5.9% active | AID 504832
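Luminescence readout; reporter = integrated firefly luciferase in P. falciparum. RBC culture at 2% hematocrit, 0.1% parasitemia final, 37 C/5% CO2; decreased signal taken as growth inhibition.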
Pf growth 96h = P. falciparum growth inhibition at 96 hours; Potency, µM (doses to about 28.7 µM), usual class: inhibitors; P. falciparum luciferase reporter growth, 96 h; 320,000 tested, 6.9% active
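Infected RBCs, 2% Hct / 0.05% parasitemia final; luciferase-reporter P. falciparum; cpd 96 h, 37 C, 5% CO2; luciferase detection reagent; luminescence.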
SARS PLP yeast = inhibitors of SARS-CoV papain-like protease in yeast | S. cerevisiae expressing SARS-CoV PLpro, growth rescue | Potency, µM (highest dose often 32.9 µM), usual class: activators | 330,000 tested, 0.19% active; calls by dose curve; further: nearly all actives have a fitted effect of over 55% in size
CLK4 cf ADPGlo = CLK4 (human) kinase inhibition, ADP-Glo confirmation; Potency, µM (series often up to 80 µM), actives largely listed as inhibitors; shares compounds with Pf growth 48h; recombinant Clk4, RS peptide, ADP-Glo luminescence; 65 tested, 80% active
CLK4 ADP FP = confirmation of human CDC-like kinase 4 (CLK4) inhibitors | AID 1983 | shares compounds with Pf growth 48h | 65 tested, 70% active | Potency, µM (titrated, usually from 80 µM), usual class: inhibitors | recombinant Clk4, ADP Transcreener FP, RS peptide
A number is an active result; 0 = inactive; ? = inconclusive; - = not tested or not shown; [ ] = another dose, or the depositor's remark. Unless noted, the call rests on the fitted dose curve; in most records, active means well fitted curve in the direction sought with a large enough effect; inconclusive means small, poorly fitted or top-dose-only effect, or another doubt; inactive means no such curve, though single readings can be large; an effect the other way counts as inactive or inconclusive.

SMILES	AMA1-RON2 inh	Pf growth 48h	Pf growth 96h	SARS PLP yeast	CLK4 cf ADPGlo	CLK4 ADP FP
COc1cc(/C=C2\SC(N3CCC(C)CC3)=NC2=O)ccc1O	0	?	0	0	-	-
COc1cccc(C(C(=O)NCc2ccco2)N(Cc2ccco2)C(=O)Cn2nnc3ccccc32)c1 (stereo unspecified)	0	0	0	0	-	-
CNC1(C)[C@H]2CC[C@H](C2)C1(C)C (stereo partly specified)	0	-	-	0	-	-
C=CCNC(=S)NNC(=O)c1ccc(Br)cc1	0[2.32 µM]	0	0	0	-	-
COc1cccc(-c2ccc3ncnc(NCc4cccc(F)c4)c3c2)c1	-	6.6µM	3.7µM	8.9µM	0.63µM	0.89µM
Fc1cccc(CNc2ncnc3ccc(-c4ccc5c(c4)OCO5)cc23)c1	-	4.1µM	2.9µM	0	0.14µM	0.089µM
Cc1cccc(NC(=S)N2CCN(S(=O)(=O)c3ccccc3)CC2)c1	0	?	0	?	-	-
CCOC(=O)C1=C(C)N=c2s/c(=C\c3cccc(OCC(=O)O)c3)c(=O)n2C1c1ccccc1OC (stereo unspecified)	0	?	?	0	-	-
Clc1ccccc1-c1ccc2ncnc(NCc3cccnc3)c2c1	-	0	?	0	13µM	?
CCn1c(SCc2ccc(F)cc2)nc2ccccc2c1=O	0	0	0	0	-	-
Cc1cc(F)ccc1S(=O)(=O)N1CCCCC1CCNC(=O)C(=O)NCCN1CCOCC1 (stereo unspecified)	0	?	0	0	-	-
Cc1ccc2c(C)c(C(=O)N(C)C(C)c3ccon3)oc2c1C (stereo unspecified)	0	0	0	0	-	-
COc1cccc(-c2ccc3ncnc(NCc4cccc(C)c4)c3c2)c1	-	6.6µM	3.7µM	?	1.3µM	1.8µM
CCN1CCN(C(c2ccc(F)cc2)c2nnnn2Cc2ccc3c(c2)OCO3)CC1 (stereo unspecified)	0	?	0	0	-	-
CC(=O)Nc1cccc(-c2nnc3c4ccccc4c(C)nn23)c1	-	0	?	0	-	-
Cn1ccc2cc(-c3ccc4ncnc(NCc5cccnc5)c4c3)ccc21	-	1.9µM	2.6µM	0	10µM	14µM
c1cncc(CNc2ncnc3ccc(-c4cccnc4)cc23)c1	-	?	?	0	7.9µM	13µM
CCCCNC(=S)NNC(=O)c1csc(C(C)C)c1	0	0	0	?	-	-
O=C(O)CCCNC(=O)CC1S/C(=N/N=C/c2ccccc2O)NC1=O (stereo unspecified)	0	0	0	0	-	-
c1nc(NCc2ccc3c(c2)OCO3)c2cc(-c3ccoc3)ccc2n1	-	?	?	0	0.71µM	0.89µM
Clc1ccccc1-c1ccc2ncnc(NCc3ccc4c(c3)OCO4)c2c1	-	8.3µM	3.7µM	0	?	0
c1cncc(CNc2ncnc3ccc(-c4ccc5c(c4)OCCO5)cc23)c1	-	0	0	0	0.4µM	0.71µM
c1cncc(-c2ccc3ncnc(NCc4cccs4)c3c2)c1	-	?	9.3µM	0	3.2µM	7.1µM
Cc1c(N2C(=O)/C(=C\C3CC=CCC3)SC2=S)c(=O)n(-c2ccccc2)n1C (stereo unspecified)	0	?	0	0	-	-
CN(Cc1ccco1)c1ncnc2ccc(-c3ccccc3Cl)cc12	-	9.3µM	?	0	10µM	16µM
CN(Cc1ccco1)c1ncnc2ccc(-c3ccoc3)cc12	-	?	?	0	0.25µM	0.32µM
Clc1cccc(-c2ccc3ncnc(NCc4cccnc4)c3c2)c1	-	?	13µM	0	4.5µM	?
